Data reported in PubChem BioAssay AID588675 (Johns Hopkins Ion Channel Center, 2011).
Among all 310,000 compounds or so, about 1,900 (0.61%) were called active.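 How the source made its calls: active means plate-corrected calcium response at least 3 library SD above typical, normal starting fluorescence, not activating the receptor alone; inactive means the rest.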 Many of the other results were omitted from the sample, so actives are more common in it than they were.

molecular target: Mas-related G-protein coupled receptor member X1 (Homo sapiens) (UniProt Q96LB2); assay: allosteric enhancers of human MrgX1 signaling – HEK293 cells, Fluo-4 calcium flux, primary screen (AID 588675); details: MrgX1-HEK293, Fluo-4 calcium flux, FDSS, at 10 µM; active compounds read high;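 further: compound read alongside a low EC10 to EC30 dose of BAM8-22 agonist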;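 on B-score: peak minus trough fluorescence over baseline measured at the second addition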
Sequence (Q96LB2 whole entry, looked up): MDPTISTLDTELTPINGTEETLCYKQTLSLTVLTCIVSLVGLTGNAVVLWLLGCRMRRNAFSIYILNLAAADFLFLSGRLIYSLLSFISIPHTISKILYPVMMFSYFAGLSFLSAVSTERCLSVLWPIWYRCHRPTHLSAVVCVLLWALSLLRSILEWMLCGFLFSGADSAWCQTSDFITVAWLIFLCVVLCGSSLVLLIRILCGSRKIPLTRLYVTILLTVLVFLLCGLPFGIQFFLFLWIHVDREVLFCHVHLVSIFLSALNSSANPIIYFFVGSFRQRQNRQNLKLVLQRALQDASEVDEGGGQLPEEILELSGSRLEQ

| SMILES | B-score |
| --- | --- |
| COc1cc(/C=C(\C#N)c2nc3c(s2)CC(C)CC3)ccc1O (stereo not given) | 15.1 (active) |
| CCN(CC(=O)Nc1c(F)cccc1F)C(=O)c1ccc(Sc2nncn2C)c([N+](=O)[O-])c1 | inactive |
| COc1ccc(NC(=O)C2C3C=CC(C3)C2C(=O)NCc2ccccn2)c(OC)c1 (stereo not given) | inactive |
| CS(=O)(=O)C1=NN2C(=N)/C(=C\c3ccc(OCCOc4ccccc4)cc3)C(=O)N=C2S1 | inactive |
| O=C(COC(=O)c1ccc(NS(=O)(=O)c2cccs2)cc1O)Nc1ccc(F)cc1 | 9.09 (active) |
| Cc1occc(=O)c1OCc1ccc(F)cc1 | inactive |
| Cc1nnc(SCC(=O)NC(=O)NC2CCCC2)n1N | inactive |
| COc1ccc(OC)c(Nc2nc3ccccc3n3cnnc23)c1 | 9.87 (active) |
| O=C(CNS(=O)(=O)c1ccccc1)N1CCN(C(=O)c2ccco2)CC1 | inactive |
| Nc1nc(C23CC4CC(CC(C4)C2)C3)cs1 | 15.8 (active) |
| O=C(Nc1nnc(-c2ccccc2F)s1)c1ccccc1F | inactive |
| CC(N=Cc1nc(-c2ccccc2)oc1O)c1ccccc1 (stereo not given) | inactive |
| Clc1ccc(Cn2ncc3c(NCc4cccnc4)ncnc32)cc1 | inactive |
| Cc1cccc(Cn2cnc3c(N)c(C)c(C)cc32)c1 | 9.78 (active) |
| Cc1ccc(S(=O)(=O)n2nc(OC(=O)C(C)(C)C)cc2N)cc1 | inactive |
| COc1cc(S(=O)(=O)N(Cc2cccs2)C2CC2)ccc1-n1cnnn1 | inactive |
| O=C1CCC(Cc2ccccc2)N1 (stereo not given) | inactive |
| CCCCNS(=O)(=O)c1ccc(S(=O)(=O)n2cnc3ccccc32)cc1 | inactive |
| O=C(NCc1cccs1)C1CCN(S(=O)(=O)c2ccc3c(c2)OCCO3)CC1 | inactive |
| Cc1cc2c(cc1C)[n+](C)cn2CC(O)COCC1CC=CCC1 (stereo not given) | inactive |
| Cc1ccc(CNS(=O)(=O)c2ccc3c(c2)N(C)CCO3)cc1 | inactive |
| COc1ccc(C2c3[nH]c4ccccc4c3CCN2CCCn2cccn2)cc1C (stereo not given) | inactive |
| Cc1ccc(C2Nc3cccc4cccc(c34)N2)cc1 | inactive |
| CN1CC(c2ccccc2)C2(COc3ccccc3C2=O)C12C(=O)Nc1ccccc12 (stereo not given) | inactive |
| Cc1c(Cl)cccc1NC(=S)N(Cc1ccccc1)Cc1cccnc1 | inactive |
| COc1ccc(-c2cn[nH]c2-c2ccc(OC)cc2)cc1 | inactive |
| CC(=O)N1N=C(c2ccncc2)OC1(Cc1ccccc1)Cc1ccccc1 | 7.85 (active) |
| COc1ccc(CN(C)C(=O)Cc2ccsc2)c(OC)c1OC | inactive |
| Cc1cccc[n+]1CC(=O)c1ccccc1 | inactive |
| C/C(=N\Nc1ncc(Cl)cc1Cl)c1cccs1 | 8.26 (active) |
